# Test results reported in PubChem BioAssay (NCATS).
# “And” between values parts separate entries of the source, which are not always exact repeats. Equal values may be shown once. A number with no mark means an inactive call. Results filed as inconclusive are left out. Entries that show only a call come without a potency. The source made the active and inactive calls. Unless noted, the call rests on the fitted dose curve; in most records, active means well fitted curve in the direction sought with a large enough effect; inconclusive means small, poorly fitted or top-dose-only effect, or another doubt; inactive means no such curve, though single readings can be large; an effect the other way counts as inactive or inconclusive.
# What was measured:
# [1] = test system: CASKI; test: Primary qHTS to identify gynecologic anti-cancer compounds using libraries of approved drugs and bioactive compounds (AID 1345084); conditions: Gynecologic cancer cell panel viability, ATPlite luminescence, 48 h; series mostly up to 57.5 µM; further: nearly all actives have a fitted effect of over 55% in size
# Outline: (§1)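 Five-concentration response, 48 h; readout is ATP-driven luciferase luminescence.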
# [2] = test system: Es-2; test: as above; conditions: Gynecologic cancer cell panel viability, ATPlite luminescence, 48 h; series mostly up to 57.5 µM
# Outline: as §1
# [3] = test system: HeLa; test: as above; conditions: Gynecologic cancer cell panel viability, ATPlite luminescence, 48 h; series mostly up to 57.5 µM
# Outline: as §1
# [4] = test system: Hek293T; test: as above; conditions: Gynecologic cancer cell panel viability, ATPlite luminescence, 48 h, control line for the selectivity index; series mostly up to 57.5 µM
# Outline: as §1
# [5] = test system: JEG-3; test: as above; conditions: Gynecologic cancer cell panel viability, ATPlite luminescence, 48 h; series mostly up to 57.5 µM
# Outline: as §1
# [6] = test system: OV90; test: as above; conditions: Gynecologic cancer cell panel viability, ATPlite luminescence, 48 h; series mostly up to 57.5 µM
# Outline: as §1
# [7] = test system: PA-1; test: as above; conditions: Gynecologic cancer cell panel viability, ATPlite luminescence, 48 h; series mostly up to 57.5 µM
# Outline: as §1
# [8] = test system: SKOV3; test: as above; conditions: Gynecologic cancer cell panel viability, ATPlite luminescence, 48 h; series mostly up to 57.5 µM
# Outline: as §1
# [9] = test system: Tov-21-G; test: as above; conditions: Gynecologic cancer cell panel viability, ATPlite luminescence, 48 h; series mostly up to 57.5 µM
# Outline: as §1
# [10] = test system: Tov112D; test: as above; conditions: Gynecologic cancer cell panel viability, ATPlite luminescence, 48 h; series mostly up to 57.5 µM
# Outline: as §1
# [11] = Drug repurposing screens with cells derived from glioblastoma tumor samples (AID 1345199); conditions: GBM patient neurospheres viability, ATP luminescence, 48 h; further: nearly all actives have a fitted effect of over 40% in size; further: potency means the concentration at half of the fitted maximal effect
# Outline: (§2)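 Four patient lines of CD133+ GBM neurospheres were screened at several concentrations; hits were retested in those lines plus three slower-growing GBM lines, using 48-hour treatment and ATP-based viability.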
# [12] = test system: astro; test: as above; conditions: viability, ATP luminescence, 48 h; series mostly up to 45.9 µM
# Outline: as §2
# [13] = target: Nuclear receptor subfamily 1 group I member 2 (Rattus norvegicus) (UniProt Q9R1A7); test: qHTS assay for small molecule activators of the rat pregnane X receptor (rPXR) signaling pathway (AID 651751; call rule not given here); conditions: rPXR reporter cells, luciferase (One-Glo), 24 h
# Sequence of Nuclear receptor subfamily 1 group I member 2 (Rattus norvegicus) (Q9R1A7 whole entry, looked up): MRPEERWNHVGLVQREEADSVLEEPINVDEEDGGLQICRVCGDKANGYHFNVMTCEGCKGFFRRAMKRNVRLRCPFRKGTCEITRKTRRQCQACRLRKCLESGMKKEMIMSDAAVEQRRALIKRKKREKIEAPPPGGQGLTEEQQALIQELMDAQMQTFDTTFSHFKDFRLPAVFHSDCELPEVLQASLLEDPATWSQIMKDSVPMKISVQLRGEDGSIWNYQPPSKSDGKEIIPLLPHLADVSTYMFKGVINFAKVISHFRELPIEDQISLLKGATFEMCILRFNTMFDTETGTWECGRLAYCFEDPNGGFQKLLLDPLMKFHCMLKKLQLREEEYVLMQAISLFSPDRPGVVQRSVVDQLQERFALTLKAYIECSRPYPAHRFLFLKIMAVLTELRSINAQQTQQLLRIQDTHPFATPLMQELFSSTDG
# [14] = qHTS assay for small molecule activators of the human pregnane X receptor (PXR) signaling pathway (AID 720659; call rule not given here)
# [15] = at 45.9 µM (top of the series), tumour line B
# [16] = at 45.9 µM (top of the series), tumour line D
# [17] = at 46 µM (top of the series), tumour line A
# [18] = at 46.1 µM (top of the series), tumour line C
smiles,measurement,setting,value
Cc1cccc(Nc2cc(Cl)nc(SCC(=O)O)n2)c1C,Potency,[1],inactive
same,Potency,[2],inactive
same,Potency,[3],inactive
same,Potency,[4],inactive
same,Potency,[5],inactive
same,Potency,[6],inactive
same,Potency,[7],inactive
same,Potency,[8],inactive
same,Potency,[9],inactive
same,Potency,[10],inactive
same,"activity, negative = cell killing",[11]; [15],-5.07%
same,"activity, negative = cell killing",[11]; [16],-15.1%
same,"activity, negative = cell killing",[11]; [17],-33.3%
same,"activity, negative = cell killing",[11]; [18],0.18%
same,Potency,[12],inactive
same,max response,[13],-4.85%
same,outcome,[14],inactive
Cn1c(=O)c2c(ncn2CC2OCCO2)n(C)c1=O,Potency,[1],inactive
same,Potency,[2],inactive
same,Potency,[3],inactive
same,Potency,[4],inactive
same,Potency,[5],inactive
same,Potency,[6],inactive
same,Potency,[7],inactive
same,Potency,[8],inactive
same,Potency,[9],inactive
same,Potency,[10],inactive
same,"activity, negative = cell killing",[11]; [15],-0.596%
same,"activity, negative = cell killing",[11]; [16],-3.46%
same,"activity, negative = cell killing",[11]; [17],-20.3%
same,"activity, negative = cell killing",[11]; [18],-4.14%
same,Potency,[12],inactive
Nc1ncnc2c1ncn2[C@@H]1O[C@H](CO)[C@@H](O)[C@H]1O,Potency,[1],inactive
same,Potency,[2],inactive
same,Potency,[3],inactive
same,Potency,[4],inactive
same,Potency,[5],inactive
same,Potency,[6],inactive
same,Potency,[7],inactive
same,Potency,[8],inactive
same,Potency,[9],inactive
same,Potency,[10],inactive
same,"activity, negative = cell killing",[11]; [15],4.34%
same,"activity, negative = cell killing",[11]; [16],12.4%
same,"activity, negative = cell killing",[11]; [17],-12.9%
same,"activity, negative = cell killing",[11]; [18],-3.63%
same,Potency,[12],inactive
Oc1cccc(O)c1,Potency,[1],inactive
same,Potency,[2],inactive
same,Potency,[3],inactive
same,Potency,[4],inactive
same,Potency,[5],inactive
same,Potency,[6],inactive
same,Potency,[7],inactive
same,Potency,[8],inactive
same,Potency,[9],inactive
same,Potency,[10],inactive
same,"activity, negative = cell killing",[11]; [15],-16.6%
same,"activity, negative = cell killing",[11]; [16],-5.28%
same,"activity, negative = cell killing",[11]; [18],27.8%
same,Potency,[12],inactive
same,max response,[13],4.18%
same,outcome,[14],inactive
O=C(O)COc1nn(Cc2ccccc2)c2ccccc12,Potency,[1],inactive
same,Potency,[2],inactive
same,Potency,[3],inactive
same,Potency,[4],inactive
same,Potency,[5],inactive
same,Potency,[6],inactive
same,Potency,[7],inactive
same,Potency,[8],inactive
same,Potency,[9],inactive
same,Potency,[10],inactive
same,"activity, negative = cell killing",[11]; [15],0.429%
same,"activity, negative = cell killing",[11]; [16],-3.69%
same,"activity, negative = cell killing",[11]; [18],-16.4%
same,Potency,[12],inactive
CCCCC(CC)COC(=O)c1ccccc1O (stereo not drawn),Potency,[1],inactive
same,Potency,[2],inactive
same,Potency,[3],inactive
same,Potency,[4],inactive
same,Potency,[5],inactive
same,Potency,[6],inactive
same,Potency,[7],inactive
same,Potency,[8],inactive
same,Potency,[9],inactive
same,Potency,[10],inactive
same,"activity, negative = cell killing",[11]; [15],-9.83%
same,"activity, negative = cell killing",[11]; [16],-3.06%
same,"activity, negative = cell killing",[11]; [18],2.02%
same,Potency,[12],inactive
same,max response,[13],2.15%
same,outcome,[14],inactive
C[C@@H]1CC[C@@]2(OC1)O[C@H]1C[C@H]3[C@@H]4CC[C@H]5C[C@@H](O)CC[C@]5(C)[C@H]4CC(=O)[C@]3(C)[C@H]1[C@@H]2C,"activity change, negative = cytotoxicity",[1],7.56% [at 6.55 µM]
same,"activity change, negative = cytotoxicity",[2],-0.456% [at 6.55 µM]
same,"activity change, negative = cytotoxicity",[3],1.36% [at 6.55 µM]
same,"activity change, negative = cytotoxicity",[4],7.28% [at 6.55 µM]
same,"activity change, negative = cytotoxicity",[5],-0.879% [at 6.55 µM]
same,"activity change, negative = cytotoxicity",[6],12.9% [at 6.55 µM]
same,"activity change, negative = cytotoxicity",[7],9.38% [at 6.55 µM]
same,"activity change, negative = cytotoxicity",[8],8.75% [at 6.55 µM]
same,"activity change, negative = cytotoxicity",[9],5.68% [at 6.55 µM]
same,"activity change, negative = cytotoxicity",[10],10.1% [at 6.55 µM]
same,"activity, negative = cell killing","[11]; at 20 µM (top of the series), tumour line C",-26.8%
same,"activity, negative = cell killing","[11]; at 21.2 µM (top of the series), tumour line B",-15.7%
same,"activity, negative = cell killing","[11]; at 21.2 µM (top of the series), tumour line D",-22.8%
same,Potency,[12],inactive
O=C(O)[C@H](O)c1ccccc1,Potency,[1],inactive
same,Potency,[2],inactive
same,Potency,[3],inactive
same,Potency,[4],inactive
same,Potency,[5],inactive
same,Potency,[6],inactive
same,Potency,[7],inactive
same,Potency,[8],inactive
same,Potency,[9],inactive
same,Potency,[10],inactive
same,"activity, negative = cell killing",[11]; [15],-2.7%
same,"activity, negative = cell killing",[11]; [16],3.57%
same,"activity, negative = cell killing",[11]; [18],1.65%
same,Potency,[12],inactive
COc1ccc2[nH]c(S(=O)Cc3ncc(C)c(OC)c3C)nc2n1 (stereo not drawn),Potency,[1],inactive
same,Potency,[2],inactive
same,Potency,[3],inactive
same,Potency,[4],inactive
same,Potency,[5],inactive
same,Potency,[6],inactive
same,Potency,[7],inactive
same,Potency,[8],inactive
same,Potency,[9],inactive
same,Potency,[10],inactive
same,"activity, negative = cell killing",[11]; [15],-28.9%
same,"activity, negative = cell killing",[11]; [16],-21.6%
same,Potency,[11]; tumour line A,11.2 µM (active)
same,Potency,[12],inactive
CN1[C@@H]2CC(OC(=O)[C@H](CO)c3ccccc3)C[C@H]1[C@@H]1O[C@@H]12 (stereo partly drawn),Potency,[1],inactive
same,Potency,[2],inactive
same,Potency,[3],inactive
same,Potency,[4],inactive
same,Potency,[5],inactive
same,Potency,[6],inactive
same,Potency,[7],inactive
same,Potency,[8],inactive
same,Potency,[9],inactive
same,Potency,[10],inactive
same,"activity, negative = cell killing",[11]; [15],-8.37% and 0.366%
same,"activity, negative = cell killing",[11]; [16],-25.9% and -16.8%
same,"activity, negative = cell killing",[11]; [18],15.6% and -2.3%
same,Potency,[12],inactive
CCOC(=O)[C@H](CCc1ccccc1)N[C@@H](C)C(=O)N1C(=O)N(C)C[C@H]1C(=O)O,Potency,[1],inactive
same,Potency,[2],inactive
same,Potency,[3],inactive
same,Potency,[4],inactive
same,Potency,[5],inactive
same,Potency,[6],inactive
same,Potency,[7],inactive
same,Potency,[8],inactive
same,Potency,[9],inactive
same,Potency,[10],inactive
same,"activity, negative = cell killing",[11]; [15],-4.44%
same,"activity, negative = cell killing",[11]; [16],-4.75%
same,"activity, negative = cell killing",[11]; [17],-37.7%
same,Potency,[12],inactive
